This is part of a sample that, as a whole, favours compounds with a hit. Of some 83,000 tested, about 20% had one in any assay.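 96-well plates, one dose, 48 hours. Percent growth reported; active if below 10.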 Active and inactive are the calls of the source.
The compounds below were run on CCRF-CEM leukemia (assay: NCI-60 one-dose screen, 48 h (100 = growth as untreated, 0 = no growth, -100 = all killed)). Conditions: 10 µM unless noted.

Q: `C=CCNC(=S)N/C=C(/C(=O)c1ccccc1)c1ccccc1` was tested. Which growth did it give?
A: The growth was 101% (inactive).

Q: For `Cc1ccc(C2CCCCC2)cc1Br`, which growth is on record?
A: Its growth is 103% (inactive).

Q: How did the growth turn out when `OCCc1ccc(Cl)cc1` was run?
A: The growth was 96.9% (inactive).

Q: `C/C(O)=C(/C=N/C(=S)Nc1ccccc1)C(=O)Nc1ccccc1C` was tested. Which growth did it give?
A: The growth was 90.9% (inactive).

Q: `CC1(C)OC(=O)CC1=O` was tested. Which growth did it give?
A: Its growth is 89.3% (inactive).

Q: How did the growth turn out when `CN(C)CCOC(=O)Nc1ccc(Cc2ccc(NC(=O)OCCN(C)C)cc2)cc1` was run?
A: Its growth is 51.3% [100 µM] (inactive).

Q: `O=c1nc(Nc2cccc(Cl)c2)oc2cc(Cl)oc(=O)c12` was tested. Which growth did it give?
A: Its growth is 56.7% (inactive).

Q: `OCCNc1ccccc1` was tested. Which growth did it give?
A: Its growth is 105% (inactive).

Q: How did the growth turn out when `O=C(Oc1ccccc1Cl)c1ccc(Cl)cc1Cl` was run?
A: Its growth is 99.9% (inactive).

Q: With `COc1cc(OC)c2cc(C(=O)c3ccc(C#N)cc3)c(=O)oc2c1` as the compound, how does the growth read?
A: The growth was 101% (inactive).

Q: Which growth does the source give for `CC(C)C1CCC(C)C(O)C1` (stereo not given) here?
A: Its growth is 96.1% (inactive).

Q: For `O=C(NC1CCCCC1)c1ccc(Cl)cc1`, which growth is on record?
A: The growth was 98.4% (inactive).

Q: How did the growth turn out when `O=C1C=Cc2ccccc2/C1=C/c1[nH]c(=O)[nH]c1O` was run?
A: Its growth is 24.3% (inactive).

Q: `NC(CO)(CO)c1ccccc1` was tested. Which growth did it give?
A: Its growth is 90% (inactive).

Q: Which growth does the source give for `Nc1cc(N)ncn1` here?
A: Its growth is 99.2% (inactive).

Q: Which growth does the source give for `S=C(Sc1ccc(Cl)cc1)Sc1ccc(Cl)cc1` here?
A: Its growth is -15.8% (active).

Q: Which growth does the source give for `CCOc1ccc(C(=O)O)cc1` here?
A: The growth was 105% (inactive).

Q: `COc1cccc(C(=O)NNC(=O)c2cccc3ccccc23)c1` was tested. Which growth did it give?
A: Its growth is 104% (inactive).

The compounds below were run on MOLT-4 leukemia in the same assay as above. Conditions: 10 µM unless noted.

Q: Which growth does the source give for `NC(=O)N1CCOCC1` here?
A: The growth was 93.7% (inactive).

Q: How did the growth turn out when `N#Cc1ccc(OC(=O)Nc2c(Cl)cc(Cl)cc2Cl)cc1` was run?
A: Its growth is 111% (inactive).

Q: Which growth does the source give for `CCOC(=O)/C(C)=C\c1ccc(OC)c(OC)c1` here?
A: The growth was 94.5% (inactive).

Q: With `O=S(Cc1ccccc1)/C(=C/NC(=S)Nc1ccccc1)c1ccccc1` (stereo not given) as the compound, how does the growth read?
A: The growth was 103% (inactive).

Q: Which growth does the source give for `C/C(=N\O)c1ccccn1` here?
A: Its growth is 116% (inactive).

Q: For `CC(C)NC(=O)OCc1c(COC(=O)NC(C)C)c(-c2ccc(Cl)cc2)n2c1CCC2`, which growth is on record?
A: The growth was 21.9% (inactive).

Q: With `CC(=O)NNC(=S)/N=C\C(C(=O)c1ccccc1)=C(/O)c1ccccc1` as the compound, how does the growth read?
A: Its growth is 93% (inactive).

Q: With `C=CCS(C)(=O)=O` as the compound, how does the growth read?
A: Its growth is 109% (inactive).

Q: With `O=C(NCc1ccccc1)c1cccc([N+](=O)[O-])c1` as the compound, how does the growth read?
A: The growth was 102% (inactive).

Q: Which growth does the source give for `c1ccc(-c2ccc3ccccc3c2)cc1` here?
A: The growth was 80.8% (inactive).

Q: `Cc1ccccc1NC(=O)Oc1ccc(Cl)cc1C(=O)c1ccccc1` was tested. Which growth did it give?
A: The growth was 86.3% (inactive).

Q: Which growth does the source give for `CCC(C)c1c(N)n(S(=O)(=O)c2ccc(C)cc2)oc1=O` (stereo not given) here?
A: Its growth is 109% (inactive).

Q: For `O=Cc1c(O)c2ccccc2[nH]c1=O`, which growth is on record?
A: The growth was 104% (inactive).

Q: `COC(=O)c1ccccc1C(=O)c1c(C)cc(C)cc1C` was tested. Which growth did it give?
A: Its growth is 87.9% (inactive).

Q: `N=C(N)c1nn(C2OC(CO)C(O)C2O)c2nc[nH]c(=O)c12` (stereo not given) was tested. Which growth did it give?
A: Its growth is -11.9% (active).

Q: Which growth does the source give for `COc1cccc(C(=O)O)c1OC` here?
A: Its growth is 110% (inactive).

Q: Which growth does the source give for `O=C(O)c1cc(I)ccc1O` here?
A: The growth was 108% (inactive).

Q: How did the growth turn out when `CC(=O)NNC(=S)N/C=C/c1c(C)ccc([N+](=O)[O-])c1[N+](=O)[O-]` was run?
A: Its growth is 95.5% (inactive).

Q: `NNc1ncnc2c1ncn2C1OC(CO)C(O)C1O` (stereo not given) was tested. Which growth did it give?
A: The growth was 109% (inactive).

Q: How did the growth turn out when `C=CCNC(=S)N/C=C(/C(=O)c1ccccc1)c1ccccc1` was run?
A: The growth was 99.2% (inactive).

Q: `Cc1ccc(C2CCCCC2)cc1Br` was tested. Which growth did it give?
A: The growth was 110% (inactive).

Q: With `OCCc1ccc(Cl)cc1` as the compound, how does the growth read?
A: The growth was 109% (inactive).

Q: Which growth does the source give for `C/C(O)=C(/C=N/C(=S)Nc1ccccc1)C(=O)Nc1ccccc1C` here?
A: The growth was 96.9% (inactive).

Q: For `CC1(C)OC(=O)CC1=O`, which growth is on record?
A: The growth was 85.1% (inactive).

Q: For `CN(C)CCOC(=O)Nc1ccc(Cc2ccc(NC(=O)OCCN(C)C)cc2)cc1`, which growth is on record?
A: The growth was 37.6% [100 µM] (inactive).

Q: How did the growth turn out when `O=c1nc(Nc2cccc(Cl)c2)oc2cc(Cl)oc(=O)c12` was run?
A: Its growth is 21.5% (inactive).

Q: Which growth does the source give for `OCCNc1ccccc1` here?
A: The growth was 101% (inactive).

Q: `O=C(Oc1ccccc1Cl)c1ccc(Cl)cc1Cl` was tested. Which growth did it give?
A: The growth was 110% (inactive).

Q: How did the growth turn out when `COc1cc(OC)c2cc(C(=O)c3ccc(C#N)cc3)c(=O)oc2c1` was run?
A: Its growth is 103% (inactive).

Q: For `CC(C)C1CCC(C)C(O)C1` (stereo not given), which growth is on record?
A: Its growth is 113% (inactive).

Q: `O=C(NC1CCCCC1)c1ccc(Cl)cc1` was tested. Which growth did it give?
A: The growth was 95.2% (inactive).

Q: `O=C1C=Cc2ccccc2/C1=C/c1[nH]c(=O)[nH]c1O` was tested. Which growth did it give?
A: Its growth is 43% (inactive).

Q: Which growth does the source give for `NC(CO)(CO)c1ccccc1` here?
A: Its growth is 108% (inactive).

Q: `Nc1cc(N)ncn1` was tested. Which growth did it give?
A: The growth was 93.5% (inactive).

Q: For `S=C(Sc1ccc(Cl)cc1)Sc1ccc(Cl)cc1`, which growth is on record?
A: The growth was -25.4% (active).

Q: How did the growth turn out when `CCOc1ccc(C(=O)O)cc1` was run?
A: Its growth is 116% (inactive).

Q: Which growth does the source give for `COc1cccc(C(=O)NNC(=O)c2cccc3ccccc23)c1` here?
A: The growth was 98.8% (inactive).
